A short description of experiment [1]: Nuclear factor erythroid 2-related factor 2/antioxidant responsive element (Nrf2/ARE) small molecule agonists: qHTS cell viability counter screen in human keratinocytes (AID 1919968; active = well fitted curve in the direction sought with a large enough effect in the repeat runs; an effect the other way counts as inactive or inconclusive; note: nearly all actives have a fitted effect of over 55% in size). In outline:
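Viability counter-screen: KeratinoSens reporter cells, DMSO-delivered compounds, 23 h at 37 C, CellTiter-Fluor fluorescence.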
In general terms: qHTS replaces the single test concentration by a dilution series.

Experiment [2] is described as follows: Nuclear factor erythroid 2-related factor 2/antioxidant responsive element (Nrf2/ARE) small molecule agonists: luciferase reporter gene qHTS assay in human keratinocytes (AID 1919969). Note: nearly all actives have a fitted effect of over 35% in size. Note: potency is the fitted concentration of half-maximal effect.
In experiment [3] the target is Gonadotropin-releasing hormone receptor (Homo sapiens) (UniProt P30968). In words: Human gonadotropin-releasing hormone receptor (GnRHR) small molecule agonists, calcium flux assay in GnRHR-HEK293 cells (AID 1920063). Note: nearly all actives have a fitted effect of over 35% in size. In outline: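 Tox21-format agonist screen using human GnRHR-expressing HEK293 cells and a fluorescent calcium dye; kinetic 3-min fluorescence reading after compound addition, 15-point concentration series run in triplicate.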
Gonadotropin-releasing hormone receptor (Homo sapiens), sequence (P30968 whole entry, looked up): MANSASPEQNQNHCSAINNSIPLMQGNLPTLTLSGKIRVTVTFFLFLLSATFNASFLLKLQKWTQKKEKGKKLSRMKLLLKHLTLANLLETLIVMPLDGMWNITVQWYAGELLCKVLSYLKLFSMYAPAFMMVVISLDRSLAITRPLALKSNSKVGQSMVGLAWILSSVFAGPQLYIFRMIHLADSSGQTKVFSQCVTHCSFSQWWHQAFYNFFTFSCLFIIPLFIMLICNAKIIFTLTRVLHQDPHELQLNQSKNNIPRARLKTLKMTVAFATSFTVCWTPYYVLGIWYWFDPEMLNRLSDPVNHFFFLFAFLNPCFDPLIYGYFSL

For experiment [4], the target named is KiSS-1 receptor (Homo sapiens) (UniProt Q969F8). Nature of the experiment: Human kisspeptin (KISS1R) small molecule agonists, calcium flux assay in KISS1R-HEK293 cells (AID 1920064; active = well fitted curve in the direction sought with a large enough effect in the repeat runs; an effect the other way counts as inactive or inconclusive). Put shortly:
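Intracellular calcium mobilization in KISS1R-HEK293 cells was recorded by fluorescence (Ex/Em 480/540) for 3 min following compound addition to cells pre-loaded 1 h with calcium dye.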
(Calcium assays in cells follow changes in intracellular calcium, usually with a dye or a luminescent sensor.)

Experiment [5] is described as follows: G protein-coupled receptor (GPCR) small molecule agonists, calcium flux assay: HEK293 wild type cell line counter screen (AID 1920065). Put shortly: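 In this agonist-mode screen, ATP is the positive control and DMSO the vehicle. Cells grow 18 h before a 1 h dye incubation at 37 C; signal is taken at Ex/Em 480/540 over 3 min.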
Experiment [6] can be described thus: p53 small molecule agonists, cell-based qHTS assay with human liver microsomes (AID 1963577).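 Note: p53 response element beta-lactamase reporter cells with liver microsomes plus NADPH.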 In outline: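 With metabolic activation: human liver microsomes (0.5 mg/mL final) plus NADPH (0.5 mg/mL final) added alongside compounds to p53RE-bla cells; 16 h 37 C exposure; beta-lactamase read by LiveBLAzer fluorescence.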
Experiment [7] can be described thus: p53 small molecule agonists, cell-based qHTS assay with rat liver microsomes (AID 1963578). Put shortly: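 Metabolic activation by rat liver microsomes and NADPH, each 0.5 mg/mL final, added right after compounds to p53RE-bla reporter cells (4,000/well, plated 5 h earlier). 16 h at 37 C, then LiveBLAzer substrate for 2 h at room temperature in the dark; fluorescence read-out.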

Experiment [8] is described as follows: p53 small molecule agonists, cell-based qHTS assay with human liver microsomes: qHTS cell viability counter screen (AID 1963579). Note: nearly all actives have a fitted effect of over 45% in size. Put shortly: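 Metabolic activation used human liver microsomes and NADPH, both 0.5 mg/mL final, over 16 hours at 37 C on p53RE-bla cells (4,000/well). Cytotoxicity measured by CellTiter-Glo luminescence, 30 min at room temperature.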

Experiment [9] in a line: p53 small molecule agonists, cell-based qHTS assay with rat liver microsomes: qHTS cell viability counter screen (AID 1963580). Note: nearly all actives have a fitted effect of over 45% in size. Put shortly:
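p53RE-bla HCT-116 cells were exposed 16 h at 37 C to compounds with rat liver microsomes (0.5 mg/mL) and NADPH (0.5 mg/mL). Viability was measured in the same wells as ATP content by CellTiter-Glo luminescence.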

Experiment [10] can be described thus: p53 small molecule agonists, cell-based qHTS assay: qHTS cell viability counter screen (AID 1963581). Note: nearly all actives have a fitted effect of over 45% in size. Note: potency is the fitted concentration of half-maximal effect. Put shortly:
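Compounds are pinned onto HCT-116 p53RE-bla cells and left 16 h at 37 C. Following the reporter FRET read, ATP is quantified by CellTiter-Glo luminescence after 30 min at room temperature.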

Experiment [11] is described as follows: p53 small molecule agonists, cell-based qHTS assay (AID 1963582; active = well fitted activation curve with a large enough effect in the signal ratio in the repeat runs, not every such curve was filed as active; the % refers to the signal ratio). In outline: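 Agonist activity was scored from beta-lactamase FRET fluorescence in p53RE-bla cells treated 16 h at 37 C with compounds in DMSO, substrate incubation being 2 h at room temperature.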
Experiment [12] concerns the target 5-hydroxytryptamine receptor 2A (Homo sapiens) (UniProt P28223). In words: 5-hydroxytryptamine receptor 2A (HTR2A) small molecule antagonists, cell-based qHTS assay (AID 1963586). Note: nearly all actives have a fitted effect of over 45% in size. In outline: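 Antagonist-mode intracellular calcium assay: DOI (4 nM) added after 5 min compound pre-incubation at room temperature to dye-loaded HTR2A-CHO cells. Fluorescence followed for 3 min, sampled every second.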

For experiment [13] the target is unchanged. In words: 5-hydroxytryptamine receptor 2A (HTR2A) small molecule agonists, cell-based qHTS assay (AID 1963587). Note: nearly all actives have a fitted effect of over 30% in size. Put shortly:
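CHO cells stably expressing human HTR2A, plated 18 h, loaded with calcium dye 1 h at 37 C. Agonist mode: compounds added and intracellular calcium fluorescence recorded kinetically for 2 min at 1 sec intervals.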

In experiment [14] the target is Muscarinic acetylcholine receptor M1 (Homo sapiens) (UniProt P11229). Nature of the experiment: Cholinergic receptor muscarinic 1 (CHRM1) small molecule antagonists, cell-based qHTS assay (AID 1963588). Note: nearly all actives have a fitted effect of over 40% in size. Note: potency is the fitted concentration of half-maximal effect. Put shortly:
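CHRM1-CHO calcium-flux assay, antagonist mode. Cells were seeded 18 h, dye-loaded 1 h at 37 C and given compound for 5 min at RT, then acetylcholine was added at 50nM. FDSS fluorescence was read 3 min; 15 concentrations, three runs.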

Experiment [15] has the same target. Nature of the experiment: Cholinergic receptor muscarinic 1 (CHRM1) small molecule agonists, cell-based qHTS assay (AID 1963589). Note: nearly all actives have a fitted effect of over 35% in size. Put shortly:
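Stable CHRM1-CHO cells (human receptor) were incubated 18 h, dye-loaded for 1 h at 37 C and exposed to test compounds for agonist activity, with calcium-dependent fluorescence followed kinetically.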

A short description of experiment [16]: cAMP Responsive Elements (CRE) small molecule agonists, cell-based qHTS assay (AID 1963590). In outline:
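FRET-based beta-lactamase readout (LiveBLAzer B/G, 2 h RT) quantified CRE activation in HEK 293T CRE-bla cells after 3 h treatment with DMSO-dissolved compounds.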

The nature of experiment [17]: cAMP Responsive Elements (CRE) small molecule antagonists, cell-based qHTS assay (AID 1963591; active = well fitted inhibition curve with a large enough effect in the signal ratio in the repeat runs, not every such curve was filed as active; the % refers to the signal ratio). In outline:
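qHTS in CRE-bla HEK 293T cells: compound in DMSO, then 0.25 uM NKH477 (final), 3 h at 37 °C/5% CO2; beta-lactamase FRET read-out after 2 h substrate incubation.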

The target in experiment [18] is Beta-2 adrenergic receptor (Homo sapiens) (UniProt P07550). In words: Adrenergic beta2 receptor (ADRB2) small molecule antagonists, cell-based qHTS assay (AID 1963592). Note: series mostly up to about 92 µM; nearly all actives have a fitted effect of over 50% in size. In outline: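 Cells (CHO, stable ADRB2 overexpression) incubated 18-20hr at 37C; compounds added from DMSO; agonist mix (1nM isoproterenol, 100uM IBMX, 25uM Ro-20-1724) added; 0.5hr RT; d2-cAMP and anti-cAMP-cryptate added; 1hr RT; 665/615 nm read.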
Beta-2 adrenergic receptor (Homo sapiens), sequence (P07550 whole entry, looked up): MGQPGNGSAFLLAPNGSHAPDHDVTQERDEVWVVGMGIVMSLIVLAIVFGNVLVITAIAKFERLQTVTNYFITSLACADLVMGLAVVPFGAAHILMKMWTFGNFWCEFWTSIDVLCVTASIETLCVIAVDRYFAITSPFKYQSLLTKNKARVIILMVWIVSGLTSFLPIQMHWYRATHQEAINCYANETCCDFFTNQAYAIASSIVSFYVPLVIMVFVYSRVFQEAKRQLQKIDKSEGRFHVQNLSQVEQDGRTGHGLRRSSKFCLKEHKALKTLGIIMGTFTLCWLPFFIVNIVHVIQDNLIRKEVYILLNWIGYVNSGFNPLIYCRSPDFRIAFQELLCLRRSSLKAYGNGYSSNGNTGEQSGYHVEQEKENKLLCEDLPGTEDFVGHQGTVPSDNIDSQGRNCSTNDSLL

Experiment [19] deals with D(2) dopamine receptor (Homo sapiens) (UniProt P14416). In words: Dopamine D2 receptor (DRD2) small molecule agonists, cell-based qHTS assay (AID 1963594). Note: nearly all actives have a fitted effect of over 35% in size. In outline:
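HEK293 cells stably expressing human DRD2, pre-treated with PDE inhibitor Ro20-1724 (0.1 mM final) and compound 10 min at room temperature, then stimulated with NKH477 (200nM […]) for 30 min. cAMP read by HTRF (665/620 nm).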

Experiment [20] has the same target. In words: Dopamine D2 receptor (DRD2) small molecule antagonists, cell-based qHTS assay (AID 1963595; active = well fitted inhibition curve with a large enough effect in the signal ratio in the repeat runs, with a control signal flat; the % refers to the signal ratio). In outline: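 In this cell-based antagonist screen, compounds act for 10 min at room temperature before a 30 min challenge with 12 nM quinpirole and 200 nM NKH477. cAMP is quantified by HTRF competition in DRD2-HEK293 cells containing 0.1 mM Ro20-1724.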

Where “and” joins values, the source holds several entries; their conditions need not be identical. Equal entries are not always repeated. Inconclusive results are not listed. Some compounds were tested as several samples or in several runs, with calls that do not always agree. Calls of active or inactive are those of the source. Unless noted, calls come from the whole dose curve.

For eight compounds, Potency results are on record in PubChem BioAssay (Tox21).

Muscarinic acetylcholine receptor M1 (Homo sapiens), sequence (P11229 whole entry, looked up): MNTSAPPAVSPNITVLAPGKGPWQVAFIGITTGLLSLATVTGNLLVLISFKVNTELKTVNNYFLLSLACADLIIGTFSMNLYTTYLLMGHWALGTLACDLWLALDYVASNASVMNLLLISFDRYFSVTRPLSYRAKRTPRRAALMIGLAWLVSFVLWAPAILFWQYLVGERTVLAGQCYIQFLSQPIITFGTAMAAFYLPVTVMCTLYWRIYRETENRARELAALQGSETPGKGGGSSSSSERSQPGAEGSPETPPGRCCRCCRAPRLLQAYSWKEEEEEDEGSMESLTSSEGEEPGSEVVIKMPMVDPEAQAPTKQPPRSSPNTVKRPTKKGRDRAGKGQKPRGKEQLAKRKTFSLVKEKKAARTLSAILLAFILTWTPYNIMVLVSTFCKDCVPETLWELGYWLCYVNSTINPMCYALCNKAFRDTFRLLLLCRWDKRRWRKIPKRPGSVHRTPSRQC
D(2) dopamine receptor (Homo sapiens), sequence (P14416 whole entry, looked up): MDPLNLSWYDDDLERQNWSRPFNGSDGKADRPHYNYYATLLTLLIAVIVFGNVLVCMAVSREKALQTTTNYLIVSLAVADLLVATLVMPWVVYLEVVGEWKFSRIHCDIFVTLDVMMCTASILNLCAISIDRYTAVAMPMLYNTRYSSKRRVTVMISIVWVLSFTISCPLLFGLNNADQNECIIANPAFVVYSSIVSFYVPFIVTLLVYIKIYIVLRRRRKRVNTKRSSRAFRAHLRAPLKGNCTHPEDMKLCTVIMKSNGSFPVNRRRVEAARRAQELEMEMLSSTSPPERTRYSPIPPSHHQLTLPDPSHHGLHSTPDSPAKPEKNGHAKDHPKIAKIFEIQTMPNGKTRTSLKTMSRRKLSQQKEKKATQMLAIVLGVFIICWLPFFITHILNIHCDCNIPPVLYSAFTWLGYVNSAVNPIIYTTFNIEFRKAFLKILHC
5-hydroxytryptamine receptor 2A (Homo sapiens), sequence (P28223 whole entry, looked up): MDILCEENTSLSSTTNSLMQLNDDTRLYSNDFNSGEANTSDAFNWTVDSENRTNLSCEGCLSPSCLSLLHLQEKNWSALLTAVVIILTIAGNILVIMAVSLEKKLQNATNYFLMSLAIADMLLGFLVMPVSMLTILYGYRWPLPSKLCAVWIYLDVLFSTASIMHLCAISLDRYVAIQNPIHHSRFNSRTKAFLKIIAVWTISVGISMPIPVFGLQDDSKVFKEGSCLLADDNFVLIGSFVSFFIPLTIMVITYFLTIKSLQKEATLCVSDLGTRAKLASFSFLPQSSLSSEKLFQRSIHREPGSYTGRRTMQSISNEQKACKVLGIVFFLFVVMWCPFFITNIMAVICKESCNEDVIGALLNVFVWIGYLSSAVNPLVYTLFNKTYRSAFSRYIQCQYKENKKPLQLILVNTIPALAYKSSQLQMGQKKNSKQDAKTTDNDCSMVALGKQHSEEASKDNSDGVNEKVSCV
KiSS-1 receptor (Homo sapiens), sequence (Q969F8 whole entry, looked up): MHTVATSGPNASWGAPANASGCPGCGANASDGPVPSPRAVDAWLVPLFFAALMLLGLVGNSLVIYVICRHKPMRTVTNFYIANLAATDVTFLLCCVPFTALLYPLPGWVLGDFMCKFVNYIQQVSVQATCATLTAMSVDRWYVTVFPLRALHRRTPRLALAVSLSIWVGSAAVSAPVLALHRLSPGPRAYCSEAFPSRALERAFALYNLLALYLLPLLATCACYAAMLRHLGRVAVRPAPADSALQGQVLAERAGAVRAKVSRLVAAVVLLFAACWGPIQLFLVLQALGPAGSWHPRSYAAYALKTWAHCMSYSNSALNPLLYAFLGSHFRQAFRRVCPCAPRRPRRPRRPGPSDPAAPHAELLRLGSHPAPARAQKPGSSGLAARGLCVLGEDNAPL

Regarding `CC(C)CCCCCOC(=O)c1ccccc1C(=O)OCCCCCC(C)C`, the Potency result in [1], in experiment [2], in [3], in experiment [4], in experiment [5] and in experiment [6] was “inactive” each time. In addition, the Potency result in experiment [7], in [8], in experiment [9], in [10], in experiment [11] and in experiment [12] was “inactive” in each case. Further, the Potency entry in experiment [13], in experiment [15], in experiment [16], in experiment [17], in experiment [18] and in experiment [19] was “inactive” each time. In experiment [20], the Potency result was “inactive”. In addition, in experiment [14], the Potency was 2620 nM (active).

As for `BrC(Br)Br`, the Potency result in experiment [1], in experiment [2], in experiment [3], in [4], in experiment [5] and in [6] was “inactive” in each case. The Potency result in [7], in [8], in experiment [9], in [10], in experiment [11] and in experiment [12] was “inactive” each time. For the same compound, the Potency entry in [13], in experiment [14], in experiment [15], in experiment [16], in [17] and in experiment [18] was “inactive” each time. The Potency result in experiment [19] and in experiment [20] was “inactive” each time.

Turning to `CCCCCCCCCBr`, the Potency entry in experiment [1], in experiment [2], in experiment [3], in [4], in experiment [5] and in experiment [6] was “inactive” each time. For the same compound, the Potency entry in [7], in [8], in experiment [9], in experiment [10], in [11] and in experiment [12] was “inactive” in each case. The Potency entry in experiment [13], in experiment [14], in [15], in experiment [16], in [17] and in experiment [18] was “inactive” throughout. Besides, the Potency result in experiment [19] and in [20] was “inactive” throughout.

Take `CC1=C(C(=O)Nc2ccccc2)SCCO1`: the Potency entry in experiment [1], in experiment [3], in experiment [4], in experiment [5], in [6] and in experiment [7] was “inactive” in each case. Moreover, the Potency result in experiment [8], in experiment [9], in [10], in experiment [11], in [12] and in [13] was “inactive” each time. Besides, the Potency result in [14], in experiment [15], in experiment [16], in [17], in experiment [18] and in experiment [19] was “inactive” throughout. Further, the Potency entry in experiment [20] is “inactive”. Further, in experiment [2], the Potency result is “inactive and 61.1 µM (active)”.

Consider `C=CC1(C)OC(=O)N(c2cc(Cl)cc(Cl)c2)C1=O` (stereo unspecified), for which the Potency result in experiment [1], in [3], in experiment [4], in experiment [5], in experiment [6] and in experiment [7] was “inactive” in each case. For the same compound, the Potency result in experiment [8], in experiment [9], in experiment [10], in experiment [11], in experiment [12] and in [13] was “inactive” each time. In addition, the Potency entry in experiment [14], in [15], in [16], in experiment [17], in experiment [18] and in experiment [19] was “inactive” each time. Further, the Potency entry in experiment [20] was “inactive”. In addition, the Potency in experiment [2] was 68.2 µM (active) and inactive.

Regarding `Cc1cc(Cl)ccc1O`, the Potency result in experiment [1], in [2], in experiment [3], in experiment [4], in experiment [5] and in experiment [6] was “inactive” throughout. The Potency result in [7], in experiment [8], in experiment [9], in experiment [10], in experiment [11] and in experiment [12] was “inactive” in each case. Besides, the Potency entry in experiment [13], in experiment [14], in experiment [15], in [16], in experiment [17] and in experiment [18] was “inactive” in each case. Moreover, the Potency result in [19] and in [20] was “inactive” throughout.

Regarding `C=CCN1CC[C@]23CCCC[C@H]2[C@H]1Cc1ccc(O)cc13`, the Potency result in experiment [1], in experiment [2], in experiment [3], in experiment [4], in experiment [5] and in experiment [6] was “inactive” throughout. The Potency entry in [7], in [8], in experiment [9], in experiment [10], in [11] and in [12] was “inactive” in each case. Besides, the Potency entry in experiment [13], in [14], in [15], in [16], in experiment [17] and in experiment [18] was “inactive” in each case. For the same compound, the Potency entry in experiment [19] and in [20] was “inactive” in each case.

In the case of `CN(C)c1ccc(N(C)C)cc1`, the Potency result in experiment [1], in [3], in experiment [4], in experiment [5], in experiment [6] and in [7] was “inactive” throughout. Also, the Potency result in [8], in experiment [9], in [11], in experiment [12], in experiment [13] and in experiment [14] was “inactive” throughout. Besides, the Potency entry in [15] and in [16] was “inactive” in each case. Besides, the Potency in experiment [2] is 54.6 µM (active); in experiment [10], 365 nM (active).
